From PubChem BioAssay AID1159580 (chemical genetic matrix, 2015)
About 2,000 (36%) of roughly 5,500 compounds were called active. Not shown: some 18% with an inconclusive outcome. Cut-off read from the data, not from the text of the source: active = normalized growth mostly below about 0.91 (no sharp cut-off); inconclusive = no clear call, values can overlap the other calls; inactive = mostly above about 0.92. The list shows a part of the results.

Test: chemical genetic growth profiling, strain panel (AID 1159580);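 note: tested at 20 µM; growth read once vehicle control cultures reached saturation at 30 °C; 1 = growth at the plate median or of vehicle wells; lower values mean less growth of the strain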
Settings: S. cerevisiae deletion strains, growth OD

Measured: normalized growth

O=C(Cc1ccccc1)NO
inactive: locus YAL021C, strain ccr4, hits give low values 0.981 | locus YAL026C, strain drs2, hits give low values 0.983 | locus YAL030W, strain snc1, hits give low values 0.995 | locus YBL061C, strain skt5, hits give low values 0.957 | locus YBR009C, strain hhf1, hits give low values 0.993 | locus YBR023C, strain chs3, hits give low values 0.978 | locus YBR171W, strain sec66, hits give low values 0.96 | locus YBR231C, strain swc5, hits give low values 0.974 | locus YBR279W, strain paf1, hits give low values 0.976 | locus YCL011C, strain gbp2, hits give low values 0.978 | locus YCL016C, strain dcc1, hits give low values 0.96 | locus YCL061C, strain MRC1, hits give low values 0.975 | locus YCL069W, strain vba3, hits give low values 0.979 | locus YCR088W, strain abp1, hits give low values 0.978 | locus YDL005C, strain med2, hits give low values 0.956 | locus YDL040C, strain nat1, hits give low values 0.975 | locus YDR001C, strain nth1, hits give low values 0.972 | locus YDR069C, strain doa4, hits give low values 0.953 | locus YDR137W, strain rgp1, hits give low values 0.976 | locus YDR159W, strain sac3, hits give low values 0.964 | locus YDR195W, strain ref2 0.953 | locus YDR297W, strain sur2, hits give low values 0.987 | locus YDR334W, strain swr1, hits give low values 1.01 | locus YDR335W, strain msn5, hits give low values 0.982 | locus YDR392W, strain spt3, hits give low values 0.993 | locus YEL003W, strain gim4, hits give low values 0.974 | locus YEL037C, strain rad23, hits give low values 0.962 | locus YEL061C, strain CIN8 (second series), hits give low values 0.989 | locus YER015W, strain faa2, hits give low values 0.98 | locus YER016W, strain bim1, hits give low values 0.982 | locus YER111C, strain swi4, hits give low values 0.985 | locus YER155C, strain BEM2 (second series), hits give low values 0.925 | locus YFR010W, strain ubp6, hits give low values 0.983 | locus YGL167C, strain pmr1, hits give low values 0.969 | locus YGL173C, strain kem1, hits give low values 0.979 | locus YGL227W, strain vid30, hits give low values 0.961 | locus YGL240W, strain doc1, hits give low values 0.995 | locus YGL253W, strain hxk2, hits give low values 0.962 | locus YHR013C, strain ard1, hits give low values 0.944 | locus YHR027C, strain rpn1, hits give low values 0.974 | locus YHR142W, strain chs7, hits give low values 0.917 | locus YJL092W, strain hpr5, hits give low values 0.99 | locus YJL095W, strain BCK1 (second series), hits give low values 0.96 | locus YJL115W, strain asf1, hits give low values 0.961 | locus YJL129C, strain trk1, hits give low values 0.954 | locus YJL154C, strain vps35, hits give low values 0.989 | locus YJL164C, strain tpk1, hits give low values 0.977 | locus YJL166W, strain qcr8, hits give low values 0.966 | locus YKL160W, strain elf1, hits give low values 0.944 | locus YKR026C, strain gcn3, hits give low values 0.973 | locus YKR091W, strain srl3, hits give low values 0.973 | locus YLL001W, strain dnm1, hits give low values 0.98 | locus YLL026W, hits give low values 0.97 | locus YLL041C, strain sdh2, hits give low values 0.976 | locus YLR027C, strain aat2, hits give low values 0.973 | locus YLR221C, strain rsa3, hits give low values 0.992 | locus YLR258W, strain gsy2, hits give low values 0.973 | locus YLR262C, strain YPT6 (second series), hits give low values 0.978 | locus YLR320W, strain mms22, hits give low values 0.952 | locus YLR342W, strain FKS1, hits give low values 0.98 | locus YLR357W, strain rsc2, hits give low values 0.938 | locus YLR370C, strain arc18, hits give low values 0.981 | locus YLR384C, strain iki3, hits give low values 0.961 | locus YML120C, strain ndi1, hits give low values 0.981 | locus YMR058W, strain fet3, hits give low values 0.984 | locus YMR125W, strain sto1, hits give low values 0.963 | locus YMR129W, hits give low values 0.973 | locus YMR205C, strain PFK2, hits give low values 0.992 | locus YMR231W, strain pep5, hits give low values 0.975 | locus YNL071W, strain lat1, hits give low values 0.965 | locus YNL209W, strain ssb2, hits give low values 0.984 | locus YNL248C, strain rpa49, hits give low values 0.95 | locus YNL322C, strain KRE1 (second series), hits give low values 0.949 | locus YNR049C, strain mso1, hits give low values 0.983 | locus YOR001W, strain rrp6, hits give low values 1 | locus YOR070C, strain gyp1, hits give low values 0.98 | locus YOR080W, strain dia2, hits give low values 0.94 | locus YOR083W, strain WHI5, hits give low values 0.928 | locus YOR106W, strain vam3, hits give low values 0.939 | locus YOR265W, strain rbl2, hits give low values 0.976 | locus YOR270C, strain vph1, hits give low values 0.936 | locus YOR290C, strain snf2, hits give low values 0.969 | locus YPL051W, strain arl3, hits give low values 0.972 | locus YPL078C, strain atp4, hits give low values 0.97 | locus YPL106C, strain sse1, hits give low values 0.949 | locus YPL240C, strain hsp82, hits give low values 0.963
